This note sets out measurements from PubChem BioAssay (NCI).

SMILES strings stand for the structures. This is part of a sample that, as a whole, favours compounds with a hit. Of some 83,000 tested, about 20% had one in any assay.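 Percent growth is the endpoint: 0 to 100 indicates growth inhibition (40 means 60% inhibition), 0 means no net growth, and negative values indicate cell death.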 Values without a mark were called inactive. The source made the active and inactive calls. The calls were made as follows: active = growth percent below 10; inactive = the rest.

In one test the test system is RPMI-8226 leukemia. The test is described as follows: NCI-60 one-dose screen, 48 h (100 = growth as untreated, 0 = no growth, -100 = all killed). The note with it: 10 µM unless noted.
Take `COc1cc(C2CC(=O)Nc3c2c(C)nn3-c2nc3ccccc3[nH]2)cc(OC)c1OC` (configuration not stated): the growth is 108%.
Regarding `CN1CCCCC1CCN1c2ccccc2Sc2ccc(Br)cc21` (configuration not stated), the growth is 46%.
Still for that read-out and setting: the same measure for `Cc1ccc(C2CC3c4ccccc4C2C2CCCCN32)cc1` (configuration not stated): 60.1%; for `N=S(=O)(NC(=O)c1ccc(Cl)cc1Cl)c1ccc(Br)s1` (configuration not stated): 86.5%; for `COc1ccc(CN(c2ccc(C)cc2)C2OC(=O)c3ccccc32)cc1OC` (configuration not stated): 93.9%.
The same measure, in the same setting: in the case of `c1c2c(cc3c1OCO3)Cc1cc3c(cc1Cc1cc4c(cc1C2)OCO4)OCO3` it was 111%; in that of `CCCCCCCCCCCCS(=O)CC(C)O` (configuration not stated), 98.6%.
For `CC1(C)CC(C(=O)OCCCCCCCCCCC[P+](c2ccccc2)(c2ccccc2)c2ccccc2)C(C)(C)N1O` (configuration not stated), the growth was -43.8% (active).
Take `COc1ccc(/C(=C/c2ccc3ccccc3c2)c2nn[nH]n2)cc1OC`: the growth is 16.6%.
Still for that read-out and setting: in the case of `O=[N+]([O-])c1cccc(C2CC(c3ccccc3)=Nc3ccccc3S2)c1` (configuration not stated) it was 16.1%.
Take `CCOC(=O)/C=C/c1ccc(C(=O)OCC)[nH]1`: the growth is 75.4%.
With `CS(CCCCN=C=S)=NC(=O)c1c(F)c(F)c(F)c(F)c1F` (configuration not stated), the growth was 10.3%.
Still for that read-out and setting: in the case of `COC1C/C(=N\O)C2OC(c3ccccc3)OCC2O1` (configuration not stated) it was 104%.
Turning to `Cc1cc(Nc2nc(N3CCN(C)CC3)nc3ccccc23)n[nH]1`, the growth is 87.2%.
Still for that read-out and setting: in the case of `O=C1Nc2ccccc2/C1=C/C(=N/c1nnc(-c2ccccc2)s1)c1ccccc1` it was -17.5% (active); in that of `COc1ccc(N(Cc2cc(OC)c(OC)c(OC)c2)C2OC(=O)c3ccccc32)cc1` (configuration not stated), 10.6%.
Consider `Cc1csc2ccc(Cl)cc12`, for which the growth is 109%.
As to `O=C1Nc2ccccc2/C1=C/C(=N/c1nnc(-c2ccc(Cl)cc2)s1)c1ccccc1`, the growth is -14.4% (active).
For `CC(=O)OCC1OC(OC2=C(CC=C(Cl)Cl)C(=O)c3ccccc3C2=O)C(OC(C)=O)C(OC(C)=O)C1OC(C)=O` (configuration not stated), the growth is 9.85% (active).
On the same count and under the same terms, the same measure for `O=C(/C=C/c1ccc(B(O)O)cc1)/C=C/c1ccc(B(O)O)cc1`: -23.5% (active); for `Cc1cc2cc3cc(C)c(N(C)C)cc3[n+](C)c2cc1N(C)C`: 4.78% (active).

In a further test the test system is OVCAR-8 ovarian. Described as above. The note with it: 10 µM unless noted.
Turning to `Cc1ccc(Nc2c(C(N)=O)cnc3ccc(-c4csc(N)n4)cc23)cc1`, the growth was 101%.
For the compound `Cl/C(=N\Nc1ccccc1)c1ccccc1`, the growth is 75.8%.
As for `COc1cc(-c2c3sc(=O)[nH]c3nc3c2c(=O)[nH]n3C(C)C)cc2c1OCO2`, the growth is 108%.
Turning to `CC(C)(C)n1cc(-c2ccnc(NCCNS(=O)(=O)c3ccccc3)c2)c(-c2cccc(O)c2)n1`, the growth was 67.2%.
On to `COC(=O)C12C3C(=O)N(c4ccc(OC)cc4)C(=O)C3C(c3cn(-c4ccccc4)nc3C)N1[C@H](c1cn(-c3ccccc3)nc1C)[C@@H]1C(=O)N(c3ccc(OC)cc3)C(=O)[C@@H]12` (some centres not stated), for which the growth was 99%.
The same measure, in the same setting: in the case of `CC/C(Cc1ccccc1)=C(/c1ccc(O)cc1)c1ccc(OCCN2CCCC2)cc1` it was -6.37% (active); in that of `CCCCCC(=O)N(CCCC)CCCC`, 102%; in that of `COc1cccc(/C=C2/C(=O)N(Cc3ccco3)SC2=S)c1OC`, 81.1%.
The same measure, in the same setting: in the case of `COc1ccc(-c2cc(/C=C3\C(=O)Nc4ccc(Cl)cc43)[nH]n2)cc1` it was 67.5%.
Still for that read-out and setting: the same measure for `CCOC(=O)C(C#N)C1CCCCC1` (configuration not stated): 103%.
Take `CC(C)[C@H]1COC(=O)N1[C@@H]1C(=O)N([C@@H](CCC(=O)N2CCN(C3CCCC3)CC2)C(=O)N[C@@H]2CCCc3ccccc32)[C@@H]1/C=C/c1cccc(Br)c1`: the growth was 62.1%.
The same measure, in the same setting: in the case of `Nc1ccc(N2CCOCC2)cc1` it was 105%.
The same measure, in the same setting: the same measure for `COc1cccc(/C=C\C(=O)c2ccccc2)c1`: 81.4%; for `NS(=O)(=O)c1ccc(-n2ncc3c(=O)[nH]c(CN4CCN(c5cc6c(cc5F)c(=O)c(C(=O)O)cn6C5CC5)CC4)nc32)cc1`: 97.8%.
`COc1cc(C2CC(=O)Nc3c2c(C)nn3-c2nc3ccccc3[nH]2)cc(OC)c1OC` (configuration not stated): the growth was 103%.
Still for that read-out and setting: in the case of `CN1CCCCC1CCN1c2ccccc2Sc2ccc(Br)cc21` (configuration not stated) it was 62.3%.
Still for that read-out and setting: in the case of `Cc1ccc(C2CC3c4ccccc4C2C2CCCCN32)cc1` (configuration not stated) it was 109%.
Consider `CCOC(=O)CC(C)=N`, for which the growth was 108%.
Take `N=S(=O)(NC(=O)c1ccc(Cl)cc1Cl)c1ccc(Br)s1` (configuration not stated): the growth was 90.9%.
Same read-out and setting: in the case of `COc1ccc(CN(c2ccc(C)cc2)C2OC(=O)c3ccccc32)cc1OC` (configuration not stated) it was 108%; in that of `c1c2c(cc3c1OCO3)Cc1cc3c(cc1Cc1cc4c(cc1C2)OCO4)OCO3`, 101%; in that of `CCCCCCCCCCCCS(=O)CC(C)O` (configuration not stated), 103%.
For the compound `CC1(C)CC(C(=O)OCCCCCCCCCCC[P+](c2ccccc2)(c2ccccc2)c2ccccc2)C(C)(C)N1O` (configuration not stated), the growth was -39% (active).
The same measure, in the same setting: in the case of `COc1ccc(/C(=C/c2ccc3ccccc3c2)c2nn[nH]n2)cc1OC` it was 40.5%; in that of `Cc1cccc(NC(=O)c2sc3nc4c(cc3c2N)C(=O)CCC4)c1`, 52.2%; in that of `O=[N+]([O-])c1cccc(C2CC(c3ccccc3)=Nc3ccccc3S2)c1` (configuration not stated), 61.9%.
`CCOC(=O)/C=C/c1ccc(C(=O)OCC)[nH]1`: the growth was 62.9%.
The same measure, in the same setting: in the case of `CS(CCCCN=C=S)=NC(=O)c1c(F)c(F)c(F)c(F)c1F` (configuration not stated) it was 91.9%; in that of `COC1C/C(=N\O)C2OC(c3ccccc3)OCC2O1` (configuration not stated), 114%.
On the same count and under the same terms, in the case of `Cc1cc(Nc2nc(N3CCN(C)CC3)nc3ccccc23)n[nH]1` it was 99.6%; in that of `O=C1Nc2ccccc2/C1=C/C(=N/c1nnc(-c2ccccc2)s1)c1ccccc1`, 36.8%; in that of `COc1ccc(N(Cc2cc(OC)c(OC)c(OC)c2)C2OC(=O)c3ccccc32)cc1` (configuration not stated), 22.1%.
For `O=C1Nc2ccccc2/C1=C/C(=N/c1nnc(-c2ccc(Cl)cc2)s1)c1ccccc1`, the growth was 10.4%.
Still for that read-out and setting: in the case of `CC(=O)OCC1OC(OC2=C(CC=C(Cl)Cl)C(=O)c3ccccc3C2=O)C(OC(C)=O)C(OC(C)=O)C1OC(C)=O` (configuration not stated) it was 18%; in that of `O=C(/C=C/c1ccc(B(O)O)cc1)/C=C/c1ccc(B(O)O)cc1`, 72.2%.
For the compound `Cc1cc2cc3cc(C)c(N(C)C)cc3[n+](C)c2cc1N(C)C`, the growth was 23.4%.
